The assay has as its system Phorbol Ester. Briefly: off-target binding across receptor panel, profiling panel, selectivity assay for AVPR1a antagonist project, biochemical, Panlabs HitProfilingScreen (AID 743088). The conditions noted are these: Panlabs radioligand binding panel, 30 targets, at 10 µM, stronger effect = higher value.

Values without a mark were called inactive.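 The calls were made as follows: active = binding inhibited by at least 50%, or stimulated by at least 50%, shown as inhibition of -50% or lower; inactive = the rest.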

Take `O=C(C1CCN(c2ccc(Cl)cn2)CC1)N(CC1CC1)c1ccc(Cl)cc1`: the inhibition of binding was -13%.

The values are drawn from PubChem BioAssay AID743088 (The Scripps Research Institute Molecular Screening Center, 2013).
